# Screening results as filed in PubChem.
# D2 PAM-1 = potentiates the human D2 dopamine receptor allosterically; potentiation, % (no concentration beside the values); AID 624464; P14416; 360,000 compounds, 0.23% hits; DiscoveRx D2 beta-arrestin cells, luminescence, 90 min; 100% = 57 uM dopamine signal; in the data active = potentiation above about 50%; inconclusive = mostly about 30% to 49%
# Target sequence (P14416 whole entry, looked up): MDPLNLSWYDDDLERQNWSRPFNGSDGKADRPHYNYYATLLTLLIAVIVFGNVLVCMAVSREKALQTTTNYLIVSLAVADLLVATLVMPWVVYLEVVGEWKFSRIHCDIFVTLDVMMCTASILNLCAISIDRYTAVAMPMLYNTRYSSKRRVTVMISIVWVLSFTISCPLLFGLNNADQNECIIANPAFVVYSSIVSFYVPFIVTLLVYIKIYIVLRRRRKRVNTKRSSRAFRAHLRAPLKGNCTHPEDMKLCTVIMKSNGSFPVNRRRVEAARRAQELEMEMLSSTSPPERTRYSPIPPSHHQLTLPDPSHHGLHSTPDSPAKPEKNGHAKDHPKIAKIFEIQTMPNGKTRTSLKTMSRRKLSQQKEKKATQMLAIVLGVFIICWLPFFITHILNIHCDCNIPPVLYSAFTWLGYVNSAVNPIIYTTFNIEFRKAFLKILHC
#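 PathHunter D2 cells, attached overnight at 37 deg C, received compound in DMSO plus dopamine at EC20 (50 nM final) for 90 min at 37 deg C. Beta-arrestin recruitment was read as luminescence after 1 h with detection reagent at ambient temperature.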
# D2 PAM-2 = positively modulates the human D2 dopamine receptor allosterically; P14416; HEK293 T-REx D2, calcium flux, EC20 dopamine potentiation; potentiation, % at 10 µM; 340,000 compounds, 0.34% hits; AID 485347;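 active = potentiation over 3 SD above the plate norm, cut at about 30% in these data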; note: 0% is about no effect
#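 Cells plated with tetracycline inducer and held overnight at 30 C; calcium dye loaded 30–90 min at room temperature; baseline taken, compound added and read 180 s; EC20 dopamine then added and read 180 s.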
# D2 ag-1 = agonists of human D2 dopamine receptor (beta-arrestin) | 360,000 compounds, 0.084% hits | P14416 | activation, % (no concentration beside the values) | AID 624465 | DiscoveRx PathHunter D2 beta-arrestin, luminescence, 90 min; 100% = 57 uM dopamine signal; in the data active = activation above about 40%; inconclusive = between about 15% and that limit
#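 DiscoveRx PathHunter D2 beta-arrestin cells (2,100/well) attached overnight, then compound-stimulated 90 min at 37 C in HBSS/10 mM HEPES/0.1% Tween-20 buffer; beta-galactosidase complementation read by luminescence after 1 h at ambient temperature. Dopamine 57 uM final (EC100) as control.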
# D2 antagonist = antagonizes the human D2 dopamine receptor; P14416; HEK293 TREx D2 cells, calcium flux, dopamine EC80; inhibition, % at 10 µM; 340,000 compounds, 2% hits; AID 485344; in the data active = inhibition above about 30%; inactive = below that, where a call was filed; note: 0% is about no effect
#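 HEK293 T-REx D2 cells, tet-induced, calcium dye no-wash. Cpd pintool add, 180 s kinetic, then EC80 DA, 180 s kinetic. Ca flux read.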
# D2 ag-2 = agonists of human D2 dopamine receptor; P14416; HEK293 T-REx D2 cells, calcium flux agonist mode; activation, % at 2 µM; 340,000 compounds, 0.53% hits; AID 485358;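 active = activation over 3 SD above normal in the single-dose calcium agonist read, cut at about 30% in these data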; note: 0% is about no effect
#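 Agonism scored from kinetic calcium signal (1 read/sec, 180 s) following compound pin transfer, after a 10 s baseline. Cells: HEK293 Trex line expressing inducible D2 receptor coupled to calcium, dye-loaded after overnight culture at 30 C.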
# * = called active by the depositor; ? = inconclusive; . = no result shown; ! = not active in a repeat. This is a sample that favours compounds with a hit; in the whole collection about 2.4% have one here.
SMILES,D2 PAM-1,D2 PAM-2,D2 ag-1,D2 antagonist,D2 ag-2
COc1ccc(C(=O)Nc2cccc(-c3cn4ccsc4n3)c2)cc1OC,.,-1,.,.,1
Cc1cc(NC(=O)CCC(=O)N(Cc2ccco2)C2(C(=O)NC3CCCC3)CCCCC2C)no1 (stereo unspecified),-2,14,3,34*,1
COc1cccc(OC)c1C(=O)Nc1ccccc1C(=O)N1CCCC1,6,2,0,-1,1
CCCCS(=O)(=O)N1C2=NC(C(=O)OC)=C(C(=O)OC)[C@@H]3N(C)c4ccc(OC)cc4[C@]23C[C@H]1C(=O)OC,-4,3,-3,34*,0
O=C(CSc1nc2c([nH]c3ccccc32)c(=O)n1-c1ccccc1F)Nc1cccc(Cl)c1,.,-2,.,.,0
Cc1c(C(=O)N(Cc2ccc(N(C)C)cc2)CC2CCCO2)oc2ccc(Br)cc12 (stereo unspecified),.,13,.,.,-1
CC(=O)N1CCc2cc(C(=O)CN3CCC(C)CC3)ccc21,-4,-4,2,7,1
CC[n+]1c(/C=C/N(C)c2ccccc2)oc2ccc(Cl)cc21,59*,12,?,-10,-2
COc1cc(OC)cc(C(=O)NC(=S)Nc2ccc(NC(=O)c3ccco3)cc2)c1,12,37*,1,-1,2
O=C(Nc1ccccc1N1CCN(C(=O)c2ccccc2)CC1)c1cc2ccccc2o1,-6,-20,3,63*,-1
CN(C)CCCOc1cccc(Cl)c1,-13,-17,-1,-13,-1
CCCCCn1c(NCc2ccc(OC)cc2)nc2ccccc21,.,0,.,.,0
O=C(O)CN=C1CC(c2ccccc2)CC(=O)/C1=C(/O)CCCN1C(=O)c2ccccc2C1=O (stereo unspecified),1,31*,-2,-6,1
COc1ccc(NC(=S)NNS(=O)(=O)c2ccc3ccccc3c2)c(OC)c1,-5,-4,-1,43*,2
COc1ccc(C(C(=O)NC(C)(C)C)N(CCc2ccc(OC)c(OC)c2)C(=O)CCC(=O)Nc2cc(C)on2)cc1 (stereo unspecified),-3,.,-5,35*,1
CCCCC(=O)N1CCN(c2ccc(OC)cc2[N+](=O)[O-])CC1,0,9,0,30*,0
Cc1ccc(S(=O)(=O)NCC(=O)Nc2cccc([N+](=O)[O-])c2)cc1,-9,5,1,-12,-1
COc1ccc(NC(=O)N2CCN(S(=O)(=O)c3ccc4c(ccn4C)c3)CC2)cc1OC,.,-2,.,.,0
CCN(Cc1ccccc1)C(=O)c1cc(-c2ccccc2)n[nH]1,.,-6,.,.,-1
Nc1cc(Cl)ccc1C(=O)OCC(=O)NC1CCCCCCC1,5,0,4,35*,0
Cc1cc(O)ccc1N/C=C1\CCCC1=O,64*,24,12,20,-1
N=c1c2c(-c3ccccc3)c(-c3ccccc3)n(Cc3ccco3)c2ncn1Cc1ccccc1,3,1,-3,14,3
CCc1cccc(N=c2c([N+](=O)[O-])nn(-c3ccc(Cl)cc3)n2O)c1,87*,-7,10,10,0
COc1ccc(C(C)=O)c(OC(=O)c2ccco2)c1,2,39*,-10,19,1
Cc1c2cnn(CC(=O)NCCc3ccccc3)c(=O)c2c(C)n1Cc1ccccc1,.,1,.,.,0
SMILES,D2 PAM-1,D2 PAM-2,D2 ag-1,D2 antagonist,D2 ag-2
Cc1nn(Cc2ccccc2Cl)c2sc(C(=O)Nc3nccs3)cc12,8,-9,3,38*,-2
O=C(CCCCCn1c(=O)[nH]c2ccsc2c1=O)N1CCCCC1,-7,6,-3,9,-1
CN(C)S(=O)(=O)c1ccc(Cl)c(NC(=O)CN2CCC(Cc3ccccc3)CC2)c1,-26,-10,2,42*,-5
CC1=CC2=NC(=O)CC(C)(C(=O)N(CC(=O)NC(C)(C)C)C3CCCC3)N2C=C1 (stereo unspecified),3,4,0,-2,-1
CCOc1ccccc1CNC(=O)c1ccc(CS(=O)Cc2cccc(Cl)c2)o1 (stereo unspecified),.,-7,.,.,0
Cc1ccc(CN2CCCn3nc(C(=O)NCc4ccc(OC(C)C)cc4)cc3C2=O)cc1,.,-2,.,.,1
COc1ccc(C2CC(=O)N(Cc3ccccc3)c3c2c(C)nn3-c2nc(C)cc(C)n2)c(OC)c1 (stereo unspecified),.,14,.,.,2
CS(=O)(=O)NCCNC(=O)c1cc(OCC(F)(F)F)ccc1OCC(F)(F)F,-1,-3,-3,31*,0
CCOc1ccccc1NC(=O)c1nnn(CC(=O)Nc2ccccc2CC)c1N,.,23,.,.,0
CC(CCc1ccccc1)N1CCN(Cc2ccccc2)CC1 (stereo unspecified),-41,-16,-1,61*,0
Cc1ccc(C)c(CN2C(=O)c3ccccc3S(=O)(=O)c3ccc(C(=O)N(C)C4CCCCC4)cc32)c1,.,-7,.,.,0
O=c1c2ccccc2nnn1CSc1ccc2c(c1)OCCO2,10,43*,-3,-4,2
